Source: PubChem BioAssay
Neddyl block – inhibitors of cullin neddylation, primary screen, biochemical, TR-FRET, uHTS, NAE and Ubc12; actives 0.58% (n = 360,000); NEDD8-conjugating enzyme Ubc12 (Homo sapiens) + NEDD8-activating enzyme E1 regulatory …; calls only at 25 µM; in the data active = inhibition above about 36%
UHRF1 MBD2 ctr – UHRF1 methylated DNA binding inhibitors, primary screen, counter-screen for MBD2 inhibitor project, biochemical, TR-FRET, human UHRF1, single concentration | UHRF1 binding to methylated oligo | inhibition, % at 4.4 µM | actives 0.75% (n = 370,000); in the data active = inhibition above about 21%;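 note: UHRF1 SRA domain binding a hemimethylated CpG hairpin DNA probe; 0% = median of test compound wells and 100% = reference inhibitor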
LEDGF integ inh – blockers of LEDGF/p75-dependent integrase strand transfer – biochemical, TR-FRET, high throughput, primary screen; HIV-1 integrase (with human LEDGF/p75); TR-FRET IN-LEDGF/p75 DNA integration, Eu/Cy5; inhibition, % at 3.7 µM; actives 0.64% (n = 370,000); AID 743269, 2014;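 active = inhibition above the screen-wide mean plus 3 SD, cut at about 13% in these data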;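 note: signal is the Cy5 over europium emission ratio at 671 and 618 nm; 0% = plate median of compound wells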
Rin1-Abl PPI inh – inhibitors of Rin1-Abl protein binding, primary screen, biochemical, TR-FRET | Tyrosine-protein kinase ABL1 (Homo sapiens) + Ras and Rab interactor 1 (Homo sapiens), … | inhibition, % at 7.35 µM | actives 0.4% (n = 360,000) | AID 588664, 2011; in the data active = inhibition above about 5%, passing the limit was not always enough
Target sequence (P00519 whole entry, looked up): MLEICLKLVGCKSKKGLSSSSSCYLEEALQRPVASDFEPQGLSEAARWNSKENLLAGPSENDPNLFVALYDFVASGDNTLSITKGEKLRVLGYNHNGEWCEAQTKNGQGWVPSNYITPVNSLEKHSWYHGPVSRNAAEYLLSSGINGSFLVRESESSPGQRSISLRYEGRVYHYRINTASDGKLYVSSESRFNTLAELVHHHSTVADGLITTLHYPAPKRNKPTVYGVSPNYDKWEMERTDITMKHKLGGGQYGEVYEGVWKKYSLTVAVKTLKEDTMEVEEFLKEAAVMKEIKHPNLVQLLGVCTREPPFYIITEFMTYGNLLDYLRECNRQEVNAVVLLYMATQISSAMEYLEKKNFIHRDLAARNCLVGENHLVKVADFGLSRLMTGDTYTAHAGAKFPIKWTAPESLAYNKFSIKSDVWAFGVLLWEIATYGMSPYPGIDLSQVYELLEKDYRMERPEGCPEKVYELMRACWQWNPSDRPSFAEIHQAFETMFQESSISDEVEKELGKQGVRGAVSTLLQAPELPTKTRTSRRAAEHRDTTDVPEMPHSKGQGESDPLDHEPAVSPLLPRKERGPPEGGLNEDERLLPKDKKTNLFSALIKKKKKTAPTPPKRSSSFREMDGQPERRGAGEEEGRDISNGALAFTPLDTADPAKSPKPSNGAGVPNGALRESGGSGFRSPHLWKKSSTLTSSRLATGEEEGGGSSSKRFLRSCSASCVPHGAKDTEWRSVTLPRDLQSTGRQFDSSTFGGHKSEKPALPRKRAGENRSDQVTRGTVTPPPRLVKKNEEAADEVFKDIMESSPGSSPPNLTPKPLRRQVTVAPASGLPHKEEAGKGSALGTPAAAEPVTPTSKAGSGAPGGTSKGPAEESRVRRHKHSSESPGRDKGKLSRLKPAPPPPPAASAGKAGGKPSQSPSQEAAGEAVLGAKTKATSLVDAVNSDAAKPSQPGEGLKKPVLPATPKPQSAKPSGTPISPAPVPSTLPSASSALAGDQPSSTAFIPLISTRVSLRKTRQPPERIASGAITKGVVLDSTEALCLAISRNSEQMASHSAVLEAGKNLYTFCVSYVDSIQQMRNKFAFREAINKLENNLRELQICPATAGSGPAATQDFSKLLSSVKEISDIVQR
Target sequence (Q13671 whole entry, looked up): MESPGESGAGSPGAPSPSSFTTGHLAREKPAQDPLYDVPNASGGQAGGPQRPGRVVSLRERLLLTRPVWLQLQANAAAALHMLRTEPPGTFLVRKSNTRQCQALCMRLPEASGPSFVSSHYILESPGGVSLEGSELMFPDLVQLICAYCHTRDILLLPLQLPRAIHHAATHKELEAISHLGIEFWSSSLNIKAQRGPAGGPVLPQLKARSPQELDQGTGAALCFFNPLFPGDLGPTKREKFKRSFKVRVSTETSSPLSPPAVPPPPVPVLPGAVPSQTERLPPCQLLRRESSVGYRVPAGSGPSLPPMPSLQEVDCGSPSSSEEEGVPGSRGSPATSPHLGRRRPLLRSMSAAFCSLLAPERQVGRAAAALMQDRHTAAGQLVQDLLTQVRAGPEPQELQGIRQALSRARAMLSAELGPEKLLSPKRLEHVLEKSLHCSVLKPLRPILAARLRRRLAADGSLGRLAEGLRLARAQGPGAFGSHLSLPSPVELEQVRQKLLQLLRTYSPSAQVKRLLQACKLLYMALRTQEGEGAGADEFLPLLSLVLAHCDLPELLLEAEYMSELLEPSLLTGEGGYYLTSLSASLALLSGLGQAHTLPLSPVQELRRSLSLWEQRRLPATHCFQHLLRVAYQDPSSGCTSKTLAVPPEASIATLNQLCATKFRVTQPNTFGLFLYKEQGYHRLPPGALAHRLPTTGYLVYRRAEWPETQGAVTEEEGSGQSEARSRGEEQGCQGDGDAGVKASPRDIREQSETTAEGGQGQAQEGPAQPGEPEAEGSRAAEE
proKLK7 act – proKLK7 zymogen activators, primary screen, biochemical, fluorescence intensity; actives 0.9% (n = 370,000); purified proKLK7, EDANS-DABCYL substrate fluorescence; 100% is mature enzyme control, 0% vehicle; activation, % at 7 µM;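 active = activation above the mean of all tested compounds plus 3 SD, computed per campaign excluding outliers beyond control limits, cut at about 13% in these data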
MBD2 DNA inh – inhibitors of MBD2 binding to methylated DNA, primary screen, biochemical, TR-FRET, DNA-binding domain, human | MBD2 binding to methylated oligonucleotide | AID 686964, 2013 | actives 0.31% (n = 370,000) | Methyl-CpG-binding domain protein 2 (Homo sapiens), Q9UBB5 | inhibition, % at 4.4 µM; in the data active = inhibition above about 13%
IN multimer up – HIV-1 IN multimer formation enhancers, counter-screen for LEDGF/p75 integration inhibitor project, biochemical, TR-FRET; shares compounds with LEDGF integ inh; TR-FRET HIV-1 integrase multimerization; activation, % at 7.7 µM; actives 17% (n = 2,000); in the data active = activation above about 8.9%
TR-FRET interf – TR-FRET optical interference artefacts, confirmation, artefact control for LEDGF/p75-dependent integration inhibitor project, biochemical, HIV-1 IN multimerization; inhibition, % at 7.7 µM; 2,000 tested, under 10 active; AID 1053135, 2014; shares compounds with LEDGF integ inh; TR-FRET optical interference counterscreen;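 active = inhibition above the mean over all tested compounds plus 3 SD, which no compound reached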;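 note: 0% = integrase with antibodies and DMSO and 100% = antibodies without integrase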
IN-LEDGF confirm – inhibitors of HIV-1 IN-LEDGF/p75 DNA integration, confirmation, biochemical, TR-FRET. actives 36% (n = 2,000). shares compounds with LEDGF integ inh. inhibition, % at 3.7 µM. TR-FRET LEDGF/p75-dependent HIV-1 integration; in the data active = inhibition above about 14%
* = called active by the depositor; i = inactive; nt = no result given. Compounds with a hit are over-represented: about 3.1% of the library has one in this group of screens.

SMILES	Neddyl block	UHRF1 MBD2 ctr	LEDGF integ inh	Rin1-Abl PPI inh	proKLK7 act	MBD2 DNA inh	IN multimer up	TR-FRET interf	IN-LEDGF confirm
Cc1ccc(Cc2c(-c3ccccc3)nc3c(Cl)cc(C(F)(F)F)cn23)cc1	i	1	20*	6	0	3	1	-5	-1
O=C(NC(=S)Nc1cccc([N+](=O)[O-])c1)C1CCCC1	i	-4	88*	-1	0	-5	-2	12	4
Cc1nnc(N/N=C/c2ccccc2F)n1N	i	8	56*	1	0	-2	1	-3	-4
O=C(NC(Cc1ccccc1)C(=O)N1CCN(c2ccccc2O)CC1)c1ccccc1 (configuration not stated)	i	0	2	-2	1	2	nt	nt	nt
Nc1nc(SCC(=O)N2N=C3/C(=C/c4ccco4)CCCC3C2c2ccco2)n[nH]1 (configuration not stated)	i	-3	18*	-2	0	1	1	-4	6
Nc1ccc2cc3ccc(N)cc3nc2c1	nt	-368	44*	nt	4	-38	33*	-165	74*
Cc1nc2sc(C(c3ccco3)N3CCc4ccccc4C3)c(O)n2n1 (configuration not stated)	i	8	21*	1	1	-3	0	1	11
C[C@H]1CNC(=O)c2c(C(=O)N3CCN(c4ccccc4)CC3)ncn21	nt	1	-2	nt	1	-1	nt	nt	nt
COc1ccc(C(=O)N2CCNC(=O)C2CC(=O)Nc2cc(Cl)ccc2OC)cc1 (configuration not stated)	i	-1	0	0	0	-3	nt	nt	nt
Cc1ccc(CNc2oc(-c3cccs3)nc2C#N)cc1	nt	-2	21*	3	-8	-2	1	-7	2
Cc1ccc(C(=O)ONc2ccc(N=NC(=O)c3ccccc3O)cc2)cc1	i	-2	20*	-1	0	0	2	-7	-1
Nc1ccn([C@@H]2O[C@H](CNCc3ccc(C#CCCO)cc3)[C@@H](O)[C@H]2O)c(=O)n1	i	-1	3	0	0	-2	nt	nt	nt
CCCCn1c(NC(C)=O)c(C#N)c2nc3ccccc3nc21	nt	-7	0	-1	-21	-6	nt	nt	nt
CC(C)OC(=O)CSc1nc2c(cc1C#N)CCCCC2	i	9	3	3	0	-3	nt	nt	nt
COC(=O)c1cc2c(c3c4ccccc4n(S(=O)(=O)c4ccc(C)cc4)c13)C(=O)N(Cc1ccccc1)C2	nt	-3	0	nt	-2	1	nt	nt	nt
CC(C)=CCN1CCNC(=O)C1CC(=O)NCc1nc(C)c(C)s1 (configuration not stated)	i	3	-3	2	0	-3	nt	nt	nt
CCc1cc(CNC(=O)C2CCC(=O)N(CCc3cccc(F)c3)C2)on1 (configuration not stated)	i	-3	5	0	-1	-6	nt	nt	nt
COc1ccc(C(O)c2nccc3cc(OC)c(OC)cc23)cc1OC (configuration not stated)	i	18	29*	-6	-1	12	0	-1	3
CN(C[C@H](Cc1ccccc1)N(C[C@H](Cc1ccccc1)N(CC1(c2ccccc2)CC1)N=O)N=O)N=O	i	-1	0	4	1	-2	nt	nt	nt
COc1ccc(/C=N/NC(=O)c2nc(Cl)c(Cl)c(N)c2Cl)cc1COc1ccc(F)cc1F	nt	-4	4	3	-328	-6	nt	nt	nt
COC(=O)[C@]12CCCCC=C1N(Cc1ccco1)C(=O)[C@H](CC(=O)NCC13CC4CC(CC(C4)C1)C3)C2	i	1	28*	nt	0	-2	0	1	-7
c1ccc(-c2noc(CN3CCN(C(c4ccccc4)c4ccccc4)CC3)n2)cc1	i	0	15*	0	-1	-1	0	-2	-1
CCc1c(-c2ccccc2F)ncn1CCc1ccccc1OC	nt	-1	-1	nt	-1	1	nt	nt	nt
CCOc1ccccc1OCCCNCc1ccco1	i	4	2	0	0	-1	nt	nt	nt
O=[N+]([O-])c1ccc2c(c1)nc1n2CCN(c2ccccc2)C1	i	1	17*	0	0	2	0	-1	7
SMILES	Neddyl block	UHRF1 MBD2 ctr	LEDGF integ inh	Rin1-Abl PPI inh	proKLK7 act	MBD2 DNA inh	IN multimer up	TR-FRET interf	IN-LEDGF confirm
CCN(CC)Cc1nc2c(c(=O)[nH]1)C(CC)(CC)Cc1ccccc1-2	i	0	4	3	0	8	nt	nt	nt
O=C(CCCOc1ccc(Br)cc1)Nc1nnc(C2CC2)s1	i	2	-3	-1	0	8	nt	nt	nt
O=S1(=O)c2c(cccc2N2CC[C@H](O)C2)OCCCN1C1CC1	nt	1	1	nt	0	3	nt	nt	nt
CC(C)Oc1ccc(CNC(=O)c2cc(S(=O)(=O)N3CCOCC3)cn2C)cc1	i	2	-2	1	0	7	nt	nt	nt
O=C(CNC(=O)N1CC(=O)Nc2ccccc21)Nc1ccc(Cl)cc1	i	0	-4	-3	0	-3	nt	nt	nt
N#Cc1nc(-c2ccc(F)cc2)oc1NCc1ccccc1	nt	0	15*	-1	-13	7	-2	8	-2
COc1ccc(/C=C2\C(=O)N(c3c(Cl)cc(Cl)cc3Cl)N=C2NC(=O)c2cccc([N+](=O)[O-])c2)cc1	i	nt	nt	-2	nt	nt	nt	nt	nt
